A short description of test [1]: CCTE_Shafer_MEA_dev_mutual_information_norm: CCTE's Neural Network Formation Assay for Mutual Information Normalization, Shafer Lab (AID 2284091; active = hit-call score of the fitted dose curve at least 0.9, where 1 is the maximum; inactive = score below 0.9;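 for AC50: mutual information between electrodes summarised as area under curve across four recording days; potency is for a decrease in mutual information relative to DMSO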). An outline of the steps:
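Rat cortical cultures, 48-well MEA, continuous exposure DIV 0–12 with full media/compound change DIV 5 and 9. Readout: inter-electrode mutual information, AxIS adaptive spike detection; AUC across DIV 5/7/9/12 recordings; DMSO baseline, negative fitting direction.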

A short description of test [2]: CCTE_Shafer_MEA_dev_correlation_coefficient_mean: CCTE's Neural Network Formation Assay for Mean Correlation Coefficient, Shafer Lab (AID 2284093; active = hit-call score of the fitted dose curve at least 0.9, where 1 is the maximum; inactive = score below 0.9;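 for AC50: well mean pairwise spike train correlation integrated as AUC over recording days 5 to 12; potency fitted for loss of correlation relative to DMSO vehicle wells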). An outline of the steps:
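Spontaneous activity recorded on days 5, 7, 9 and 12 post-plating; pairwise spike correlations are averaged across active electrodes and collapsed to an area-under-curve. Rat cortical cultures are dosed from plating through 12 days, with compound renewed at media changes.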

Test [3] is described as follows: UKN2_HCS_IMR90_neural_migration: University of Konstanz (UKN) Leist Lab Neural Crest Cell Migration Assay in human induced IMR90 Pluripotent Stem Cells (UKN2) (AID 2284204; active = hit-call score of the fitted dose curve at least 0.9, where 1 is the maximum; inactive = score below 0.9). As to conditions: actives raise or lower the signal. An outline of the steps:
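iPSC-derived IMR90 neural crest cells on PLO/laminin/fibronectin were seeded around silicone stoppers; after stopper removal, migration in N2-S medium with EGF and FGF ran 24 h before 24 h chemical exposure. Calcein-AM/Hoechst high-content imaging; bidirectional fit versus DMSO.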

Test [4] is described as follows: CCTE_Shafer_MEA_dev_LDH: CCTE's Lactate Dehydrogenase Assay for Cytotoxicity in the Neural Network Formation Assay, Shafer Lab (AID 2284068).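 Note: exposure for twelve days from plating with re-dosing on DIV 5 and 9.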 A digest of the protocol:
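Primary rat cortical neurons were plated on PEI/laminin MEA plates and exposed from day 0 for twelve days, with compound renewed at DIV 5 and 9. Cytotoxicity was determined by spectrophotometric LDH assay relative to DMSO.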

A short description of test [5]: UKN5_HCS_SBAD2_cell_viability: Viability Assessment in the University of Konstanz (UKN) Leist Lab Neurite Outgrowth Assay in human iPSC-derived immature Dorsal Root Ganglia Neurons (UKN5) (AID 2284056; active = hit-call score of the fitted dose curve at least 0.9, where 1 is the maximum; inactive = score below 0.9). An outline of the steps: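 iPSC-derived immature peripheral neurons (SBAD2) seeded on Matrigel with CHIR99021, SU5402 and DAPT, dosed 1 h later for 24 h. Viability from Hoechst H-33342 and calcein-AM live staining, high-content imaging; bidirectional fit versus DMSO.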

A short description of test [6]: UKN5_HCS_SBAD2_neurite_outgrowth: University of Konstanz (UKN) Leist Lab Neurite Outgrowth Assay in human iPSC-derived immature Dorsal Root Ganglia Neurons (UKN5) (AID 2284070; active = hit-call score of the fitted dose curve at least 0.9, where 1 is the maximum; inactive = score below 0.9). Conditions: actives raise or lower the signal. An outline of the steps:
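Human iPSC-derived immature DRG neurons (SBAD2) on Matrigel with CHIR99021 (1.5 uM), SU5402 (5 uM), DAPT (5 uM); compounds added 1 h post-seeding for 24 h. Calcein-AM neurite area imaged; bidirectional fit vs DMSO.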

Test [7] can be described thus: CCTE_Shafer_MEA_dev_AB: CCTE's Alamar Blue Assay for Cytotoxicity in the Neural Network Formation Assay, Shafer Lab (AID 2284083).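 Note: twelve days of exposure from plating with re-dosing on DIV 5 and 9.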 As to the method: CCTE_Shafer_MEA_dev assay is conducted using Axion Biosystems 48 well microelectrode array (MEA) plates and Maestro recording system. Each well of the MEA plate contains a grid of 16 microelectrodes embedded in the culture surface. Electrically active cells, such as neurons, can be cultured over the electrodes, and electrical activity in these cells can be recorded extracellularly. The spontaneous firing of neurons is captured from each electrode on a microsecond timescale providing both temporally and spatially precise data. […] The CCTE_Shafer_MEA_dev assay uses primary cultures of rat cortical neurons. Recordings are made on days post-plating 5, 7, 9 and 12. As these cultures mature over time, neural networks develop functional activity and form cohesive networks in which electrical activity can be highly coordinated. CCTE_Shafer_MEA_dev_AB is 1 of 19 assay components of the CCTE_Shafer_MEA_dev assay. It measures the resazurin reduction using fluorescence.Data from the assay component CCTE_Shafer_MEA_dev_AB was analyzed into 1 assay endpoint. This assay endpoint, CCTE_Shafer_MEA_dev_AB, was analyzed in the positive analysis fitting direction relative to DMSO as the negative control and baseline of activity. Using a type of viability reporter, loss-of-signal activity can be used to understand cell viability.
On the day prior to culture, each well was coated thoroughly with 150 uL of 0.05% polyethyleneimine (PEI, Sigma Cat P3143) in 50 mM HEPES (Sigma Cat H7523) at a pH of 8. The plate was incubated at 37C for one hour. PEI was rinsed out with 500 uL of sterile water three times. Plates were stored at 4C until the day of culture. This culture was plated at a seeding density of 1.5 x 10^5 cells/well on a 48-well MEA plate, prepared as described above. Cells were administered via a 25 uL media/laminin ([…]; Sigma Cat L2020-1MG) drop directly onto the microelectrode array, as adding the cells with the laminin results in better attachment than pre-coating with laminin. After 2 hours, an additional 475 uL of cortical media was added and the cells returned to the incubator. Exposure starts at day 0 of plating and is continued over twelve days of network development until the experiment is terminated. Cells are fed with fresh medium on DIV 5 and 9, following the recordings on those days. The entire volume of media in the well is exchanged and any vehicle or compound treatment is renewed. Complete details are found in OP-NHEERL/ISTD/SBB/TJS/2015-03-r0 (available on request, email shafer.tim@epa.gov). Measurement of the electrical activity is non-invasive, and recordings can be made from the same plate over multiple different days of the culture. In cortical neurons, this allows for the measurement of extracellular action potentials over the period during which networks form in the MEA plate.
A general note: Resazurin is reduced to fluorescent resorufin, in cell work by metabolically active cells.

A short description of test [8]: UKN4_HCS_LUHMES_neurite_outgrowth: University of Konstanz (UKN) Leist Lab Neurite Outgrowth Assay in human LUHMES cells (UKN4) (AID 2284206; active = hit-call score of the fitted dose curve at least 0.9, where 1 is the maximum; inactive = score below 0.9). Conditions: actives raise or lower the signal. The procedure: UKN4_HCS_LUHMES is a cell-based, multiplexed-readout assay screening for neurite outgrowth and cell viability that uses LUHMES, a human central nervous system cell line, with measurements taken at […] after chemical dosing in a microplate: 96-well plate. UKN4, also referred to as NeuriTox, is an assay that uses LUHMES neuronal precursors as a model of dopaminergic neuronal differentiation. Following a 2-day differentiation period, cells are exposed to chemicals for 24 hr and neurite area is evaluated as a marker of neurite outgrowth using high-content imaging of cells stained with calcein AM. Cell viability is assessed using stain Hoechst H-33342.UKN4_HCS_LUHMES_neurite_outgrowth is an assay component measured from the UKN4_HCS_LHUMES assay. It is designed to make measurements of neurite outgrowth, a form of morphology reporter, as detected with Fluorescence intensity signals by HCS Fluorescent Imaging.The assay endpoint UKN4_HCS_LUHMES_neurite_outgrowth was analyzed with bidirectional fitting relative to DMSO as the negative control and baseline of activity. Using a type of morphology reporter, gain or loss-of-signal activity can be used to understand developmental effects. To generalize the intended target to other relatable targets, this assay endpoint is annotated to the neurodevelopment intended target family, where the subfamily is neurite outgrowth. […]

Test [9] can be described thus: CCTE_Shafer_MEA_acute_LDH: CCTE's Lactate Dehydrogenase Assay for Cytotoxicity in the Neural Acute Assay, Shafer Lab (AID 2284086).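 Note: active means LDH release rises above DMSO vehicle level.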 An outline of the steps: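 Primary rat cortical neurons on 48-well MEA plates, treated on day 13 or 15 post-plating. After the 40-min recording with compound, medium LDH release was read by absorbance at 490 nm. Gain of signal was fitted against DMSO negative control.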

Test [10] in a line: CCTE_Shafer_MEA_acute_AB: CCTE's Alamar Blue Assay for Cytotoxicity in the Neural Acute Assay, Shafer Lab (AID 2284069).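 Note: active compounds lower the viability signal compared with DMSO wells.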 An outline of the steps: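 Primary rat cortical neurons on MEA plates, exposed acutely after baseline recording on day 13 or 15 post-plating. Viability by CellTiter Blue resazurin reduction (1:6 reagent dilution), fluorescence 544/590 nm; loss of signal versus DMSO.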

Molecules are shown by their SMILES. Results filed as inconclusive are left out. Some compounds were tested as several samples or in several runs, with calls that do not always agree. Active and inactive are the calls of the source. Rule for the calls, unless noted: active = hit-call score of the fitted dose curve at least 0.9, where 1 is the maximum; inconclusive = response in the unintended direction; inactive = score below 0.9.

With `CCCCC(CC)COC(=O)COc1ccc(Cl)cc1C` (centres undefined), the result in test [1], in test [2] and in [3] was inactive.
With `c1ccc2scnc2c1`, the outcome in [4], in test [1], in test [2] and in test [3] was inactive.
For `N#CCCNCCC#N`, the result in test [4], in test [1] and in [2] was inactive.
Usually AC50 stands for the concentration at which the activity in the assay is half-maximal. In the case of `CC(C)Cc1ccc(C(C)C(=O)O)cc1` (centres undefined), the compound was classed as inactive in test [5], in [6], in test [2], in [3] and in [8]. Also, the AC50 in test [4] was 15 µM (active); in test [7], 2.98 µM (active); in test [1], 3.62 µM (active).
Turning to `CCCO[Si](OCCC)(OCCC)OCCC`, the compound was called inactive in test [9].
As to `O=C(c1ccc(OCCN2CCCCC2)cc1)c1c(-c2ccc(O)cc2)sc2cc(O)ccc12`, the compound was called inactive in test [10] and in test [9].
With `CC(=O)c1ccc(C)cc1`, the compound was classed as inactive in [9].
For `C[C@]12CC[C@@H]3c4ccc(O)cc4CC[C@H]3[C@@H]1CC[C@@H]2O`, the result in test [4], in test [7], in test [1] and in test [2] was inactive. For the same compound, in test [7], the AC50 is 6.6 µM (active).
Turning to `CCn1cc(C(=O)O)c(=O)c2ccc(C)nc21`, the call in test [9] was inactive.
Turning to `CC(C)(CO)CO`, the result in test [10] and in [9] was inactive.
In the case of `CCCCOCCOCCO`, in [9], the outcome was inactive.
As to `CCCCN(CCO)CCO`, the outcome in [10] was inactive.
Take `CC/C(=C(\c1ccccc1)c1ccc(OCCN(C)C)cc1)c1ccccc1`: the half-maximal activity concentration (AC50) in test [4] is 2.87 µM (active); in test [7], 5 µM (active); in [1] it was 0.196 µM (active); in [2] it was 3.76 µM (active). In addition, in test [10], the call was inactive.
Take `c1ccc(OCCOc2ccccc2)cc1`: the compound was called inactive in [10] and in test [9].
Regarding `N[C@@H](CCC(=O)O)C(=O)O`, the outcome in test [4], in test [7], in test [9], in test [1] and in [2] was inactive.

(Values after PubChem BioAssay (EPA / NIEHS).)
